Only some compounds are listed: those with a hit (about 2% of all), similar ones and a draw of the others.
Abeta rescue: compounds reversing amyloid beta toxicity in yeast; AID 1347071; hit rate 0.063% among 410,000; Potency, µM (top dose mostly 46.1 µM), usual class: activators; yeast expressing A-beta42, growth rescue, OD600, 48 h; response scale: 0% DMSO, 100% iron-clioquinol control; note: nearly all actives have a fitted effect of over 55% in size
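Yeast growth medium received pinned compounds, then yeast cells expressing toxic A-beta were added; plates incubated at 30 C for 48 hr. Growth read as absorbance at 600 nm, normalized to DMSO and equimolar FeCl3 plus clioquinol controls.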
TDP-43 yeast inh: rescues yeast growth from TDP-43 toxicity; Potency, µM (top dose mostly 46.1 µM), hits mostly activators; AID 652104; TDP-43 expressing yeast growth rescue, BacTiter-Glo, 24 h; hit rate 1.8% among 410,000; note: nearly all actives have a fitted effect of over 50% in size
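Luminescence from BacTiter-Glo reports growth of TDP-43-expressing yeast after 24 hr at 30 deg C with compound. Cells were raffinose-pregrown to mid-log, then seeded in galactose medium at OD600=0.02.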
mIDH1 inhibitor: human IDH1 R132H inhibition; O75874; IDH1-R132H enzyme, NADPH consumption, diaphorase/resazurin fluorescence; Potency, µM (series often up to 76.6 µM), hits mostly inhibitors; hit rate 0.093% among 390,000; AID 602179; note: nearly all actives have a fitted effect of over 65% in size
Target sequence (O75874 whole entry R132H, stated change not applied): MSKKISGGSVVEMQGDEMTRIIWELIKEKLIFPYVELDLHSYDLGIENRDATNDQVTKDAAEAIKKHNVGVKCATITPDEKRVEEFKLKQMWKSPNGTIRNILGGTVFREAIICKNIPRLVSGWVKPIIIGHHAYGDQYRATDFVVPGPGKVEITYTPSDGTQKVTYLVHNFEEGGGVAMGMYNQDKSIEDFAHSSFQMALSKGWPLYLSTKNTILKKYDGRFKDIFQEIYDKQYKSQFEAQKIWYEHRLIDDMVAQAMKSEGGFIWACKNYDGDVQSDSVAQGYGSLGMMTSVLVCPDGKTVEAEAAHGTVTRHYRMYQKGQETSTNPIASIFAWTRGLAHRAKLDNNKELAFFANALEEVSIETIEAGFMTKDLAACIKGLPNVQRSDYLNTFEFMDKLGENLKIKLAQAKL
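IDH1-R132H (0.5 ug/mL) preincubated 30 min with compound, then NADPH (0.016 mM) and alpha-KG (2 mM) added; 80 min at RT, pH 7.5. Remaining NADPH coupled via diaphorase/resazurin to fluorescence (540/590 nm); concentration-response curves normalized to no-enzyme control.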
LDHA inh: LDHA (human) enzyme inhibition; P00338; purified LDHA, NADH/diaphorase-resazurin fluorescence; hits give low values; activity change, % (values are at about 110 or 230 µM); hit rate 0.15% among 480,000; AID 1347041; in the data active = activity change below about -30%; inconclusive = mostly about -25% to -30%
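Resorufin fluorescence (ex540/em590), read at 0 and 20 min after diaphorase/resazurin addition, reports the NADH left after a 5 min room-temperature reaction of 2 nM human LDH5 with 0.06 mM NADH and 0.2 mM pyruvate.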
aSyn rescue: alpha-synuclein toxicity inhibition in yeast | AID 652106 | Potency, µM (highest dose often 46.1 µM), most hits filed as activators | hit rate 0.14% among 370,000 | Yeast expressing alpha-synuclein, growth rescue, BacTiter-Glo, 24 h; note: nearly all actives have a fitted effect of over 65% in size
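Readout is rescue of growth in alpha-synuclein-expressing yeast, so inhibitors of toxicity appear as activators. Growth after 24 hr at 30 deg C in galactose medium is quantified by luminescence.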
FUS suppressor: FUS proteinopathy suppression in yeast | S. cerevisiae FUS-expressing, growth rescue, OD600, 24 h | Potency, µM (titrated, usually from 76.6 µM), actives largely listed as activators | hit rate 0.24% among 390,000 | AID 1347120; note: nearly all actives have a fitted effect of over 55% in size
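Restored growth of FUS-toxic S. cerevisiae, read as 600 nm absorbance after 24 h at 30C in galactose medium (starting OD 0.005). Controls CP55940 and DMSO.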
Hits are given with their value. Unless noted, calls come from the whole dose curve; as a rule, active = well fitted curve in the direction sought with a large enough effect; inconclusive = small, poorly fitted or top-dose-only effect, or another doubt; inactive = no such curve, though single readings can be large; an effect the other way counts as inactive or inconclusive.

Screening CCc1cc(OCCN(C)C)ccc1Cl returned Abeta rescue inactive, TDP-43 yeast inh inactive, mIDH1 inhibitor inactive, LDHA inh -35, aSyn rescue inactive and FUS suppressor inactive.
For O=C(COC(=O)c1n[nH]c2ccccc12)Nc1ccc(OC(F)(F)F)cc1 the results were LDHA inh inactive.
Screening O=C(c1ccc2ccccc2n1)N1CCN(S(=O)(=O)c2ccc(Cl)cc2)CC1 returned Abeta rescue inactive, TDP-43 yeast inh 25µM, mIDH1 inhibitor inactive, LDHA inh inactive, aSyn rescue inactive and FUS suppressor inactive.
`Cn1c(C(=O)NN)cc2cc(Oc3ccccc3)ccc21` gave Abeta rescue inactive, TDP-43 yeast inh inactive, mIDH1 inhibitor inactive, LDHA inh inactive, aSyn rescue inactive and FUS suppressor inactive.
For COc1ccc(Cc2c(-c3ccco3)nc3ccc(Br)cn23)c(C)c1 the results were Abeta rescue inactive, TDP-43 yeast inh 4.5µM, LDHA inh inactive, aSyn rescue inconclusive and FUS suppressor inactive.
`COC(=O)c1ccc(/C=N/OCc2cc(C(C)=O)ccc2OC)cc1` gave LDHA inh inactive.
For N#Cc1cc(-c2ccccc2)oc1/N=C/c1ccccc1O the results were Abeta rescue inactive, TDP-43 yeast inh inactive, mIDH1 inhibitor inactive, LDHA inh inactive, aSyn rescue inactive and FUS suppressor inactive.
`Cc1c(Cl)cccc1N1CC(c2nc3ccccc3n2Cc2ccccc2F)CC1=O` (configuration not stated) gave Abeta rescue inactive, TDP-43 yeast inh 25.1µM, mIDH1 inhibitor inactive, LDHA inh inactive and FUS suppressor inactive.
For Clc1cccc(Nc2ncnc3c2nc2n3CCCCC2)c1 the results were Abeta rescue inactive, TDP-43 yeast inh 15.8µM, mIDH1 inhibitor inactive, LDHA inh inactive and FUS suppressor inactive.
`CCCOc1ccc(C2C3=C(CC(C)(C)CC3=O)Nc3cc4c(cc32)OCO4)cc1` (configuration not stated) gave LDHA inh inactive.
For Nc1ccc(Sc2ccccc2Cl)cc1 the results were LDHA inh inactive.
Screening N#C/C(=C\c1cccnc1)c1ccc([N+](=O)[O-])cc1 returned Abeta rescue inactive, TDP-43 yeast inh 11µM, mIDH1 inhibitor inactive, LDHA inh inactive, aSyn rescue inactive and FUS suppressor inactive.
CCNc1c(NC(=O)Nc2cc(Cl)ccc2C)c(=O)oc2ccccc12 was read as LDHA inh inactive.
O=C(/C=C/c1cccc([N+](=O)[O-])c1)c1ccco1 was read as Abeta rescue inactive, TDP-43 yeast inh 6.31µM, mIDH1 inhibitor inactive, LDHA inh inactive, aSyn rescue inactive and FUS suppressor inactive.
Screening CCn1c(SCc2ccc(C)cc2)nnc1-c1cnccn1 returned Abeta rescue inactive, TDP-43 yeast inh 11µM, mIDH1 inhibitor inactive, LDHA inh inactive, aSyn rescue inactive and FUS suppressor inactive.
`CCc1ccc2oc(-c3cc(N=Cc4cccc(OC)c4O)ccc3O)nc2c1` gave Abeta rescue inactive, TDP-43 yeast inh 15.8µM, mIDH1 inhibitor inactive, LDHA inh inactive, aSyn rescue inactive and FUS suppressor inactive.
For CC(C)CCn1cnc2c1c(=O)n(CC(=O)Nc1ccc(F)c(F)c1)c(=O)n2Cc1ccccc1 the results were LDHA inh inactive.
`COc1ccc(NC(=O)CCc2nc3cccnc3n2Cc2cccs2)c(OC)c1` gave Abeta rescue inactive, TDP-43 yeast inh inactive, mIDH1 inhibitor inactive, LDHA inh inactive and FUS suppressor inactive.
`COC(=O)CC(NC(=O)c1ccco1)c1cccc2ccccc12` (configuration not stated) gave Abeta rescue inactive, TDP-43 yeast inh inactive, mIDH1 inhibitor inactive, LDHA inh inactive, aSyn rescue inactive and FUS suppressor inactive.
For O=C(Nc1ccccc1F)c1ccc(CSc2ccccc2)o1 the results were Abeta rescue inactive, TDP-43 yeast inh 13µM, mIDH1 inhibitor inactive, LDHA inh inactive, aSyn rescue inactive and FUS suppressor inactive.
O=C(Nc1ccccc1)C1C(c2ccccc2)C1(Cl)Cl (configuration not stated) was read as Abeta rescue inactive, TDP-43 yeast inh inconclusive, mIDH1 inhibitor inactive, LDHA inh inactive, aSyn rescue inactive and FUS suppressor inactive.
`COc1ccc(Cc2c(-c3ccco3)nc3ccc(Cl)cn23)c(C)c1` gave Abeta rescue inactive, TDP-43 yeast inh 22µM, LDHA inh inactive, aSyn rescue inactive and FUS suppressor inactive.
Screening Cc1ccc2nc(N3CCN(c4cccc(C)c4C)CC3)c3nncn3c2c1 returned Abeta rescue inactive, TDP-43 yeast inh inactive, mIDH1 inhibitor inactive, LDHA inh inactive and FUS suppressor inactive.
For Cc1cc(OC(C)C(=O)N2CCC(c3nc4ccccc4o3)CC2)ccc1Cl (configuration not stated) the results were Abeta rescue inactive, TDP-43 yeast inh 25.1µM, mIDH1 inhibitor inactive, LDHA inh inactive and FUS suppressor inconclusive.
Screening O=C(NCc1ccc2c(c1)OCO2)c1ccc2c(c1)OCO2 returned Abeta rescue inconclusive, TDP-43 yeast inh inactive, mIDH1 inhibitor inactive, LDHA inh inactive, aSyn rescue inactive and FUS suppressor inactive.
Screening CCc1cnc2c(c1SC(C)CC)c(=O)n(C)c(=O)n2C (configuration not stated) returned LDHA inh inactive.
Screening Cc1ccc(-c2cc(C(=O)OC(C)C(=O)NC(=O)NC3CCCC3)c3ccccc3n2)o1 (configuration not stated) returned LDHA inh inactive.
For CCOC(=O)C1C(=O)NC(SCC(=O)OC)=C(C#N)C1c1ccccc1OCC (configuration not stated) the results were Abeta rescue inactive, TDP-43 yeast inh inactive, mIDH1 inhibitor inactive, LDHA inh inactive, aSyn rescue inactive and FUS suppressor inactive.
Screening N#CC(=C1C=CC(=NO)C(Cl)=C1)c1ccccc1 returned Abeta rescue inactive, TDP-43 yeast inh 7.08µM, LDHA inh inactive, aSyn rescue inactive and FUS suppressor inactive.
`c1ccc(CCCc2nc(-c3cccnc3)no2)cc1` gave Abeta rescue inactive, TDP-43 yeast inh 8.91µM, mIDH1 inhibitor inactive, LDHA inh inactive, aSyn rescue inactive and FUS suppressor inactive.
Cc1[nH]n(-c2ccccc2)c(=O)c1/C=N/NC(=O)c1ccccc1F was read as Abeta rescue 10µM, TDP-43 yeast inh inconclusive, mIDH1 inhibitor inactive, LDHA inh inactive, aSyn rescue inactive and FUS suppressor inactive.

Compound activity (PubChem BioAssay)
